An excerpt weighted towards active compounds, which were near 3.3% of everything screened.
Jurkat NFkB inh = inhibitors of the PMA/ionomycin-induced NF-kB reporter in Jurkat cells; PMA/ionomycin-induced NF-kB luciferase reporter, luminescence; inhibition, % at 4 µM; 330,000 tested, 0.53% active; AID 435003; in the data active means inhibition above about 50%
697 NFkB inh = inhibitors of the PMA/ionomycin-induced NF-kB reporter in 697 B cells; AID 435022; 697 B-cell NF-kB luciferase reporter, 16 h; inhibition, % at 4 µM; 330,000 tested, 0.33% active; in the data active means inhibition above about 35%
Gli-Sufu antag = blocks Gli-Sufu signaling in a luciferase reporter | Sufu-KO-LIGHT fibroblasts, Gli luciferase reporter luminescence | inhibition, % at 5 µM | 340,000 tested, 0.74% active | AID 588413;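 active means inhibition above about 55%, limit read from the data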
esBAF inh = inhibitors of esBAF chromatin remodeling in mouse ES cells | Bmi1-luciferase knock-in reporter, 24 h; 100% = twice the neutral-well signal | reporter increase, % at 12.5 µM | 350,000 tested, 2% active; in the data active means activation above about 40%;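 further: a rise in the Bmi1 reporter signal indicates esBAF inhibition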
SMARCA2 act = activators of SMARCA2 function; MG213 cells, MMTV-luciferase reporter, dexamethasone, overnight; activation, % at 9.1 µM; 370,000 tested, 1% active; AID 652017; in the data active means activation above about 7.8%
Large screens that a line does not name were inactive; ! = not confirmed by another sample.

CCCC(=O)Nc1ccc(C#Cc2ccccc2)cc1	esBAF inh 54
COc1cc(/C=N/NC(=O)c2cccc([N+](=O)[O-])c2)ccc1OCc1ccc(C)cc1	esBAF inh 56
COc1ccc(S(=O)(=O)Nc2cccc3c2O[C@H](CN(C)S(=O)(=O)c2c(C)noc2C)[C@H](C)CN([C@@H](C)CO)C3=O)cc1	none (no result: Jurkat NFkB inh, 697 NFkB inh, Gli-Sufu antag, SMARCA2 act)
CCC1=[N+](CC(=O)c2ccc(C)cc2)CCn2c(C)ccc21	none (no result: esBAF inh)
O=C(Nc1nnc(-c2ccccc2Cl)s1)c1ccccc1F	esBAF inh 51.3
CS(=O)(=O)NN1C(=O)c2ccccc2NC1c1cc2ccccc2nc1Cl (stereo not drawn)	esBAF inh 89.3
COc1cccc(CNCCN2CCOCC2)c1OC	none
CCOC(=O)C1CCN(C(=O)c2cc3c(-c4ccc(OC)c(OC)c4)nn(C)c3s2)CC1	none (no result: SMARCA2 act)
O=[N+]([O-])c1ccc(C(O)CSC(=S)N2CCCCC2)cc1 (stereo not drawn)	esBAF inh 45
CCOC(=O)C(=O)Nc1nnc(CCc2ccccc2)s1	SMARCA2 act 7.8
CCC(=O)N1C[C@@H](C)[C@@H](OC)CN(C)C(=O)c2ccc(NC(=O)c3ccc(F)cc3)cc2OC[C@H]1C	none (no result: Jurkat NFkB inh, 697 NFkB inh, Gli-Sufu antag, SMARCA2 act)
Cc1noc(C)c1S(=O)(=O)Nc1ccc2c(c1)C(=O)N([C@H](C)CO)C[C@H](C)[C@@H](CN(C)C(=O)c1ccccc1)OCCCC[C@H](C)O2	none (no result: Jurkat NFkB inh, 697 NFkB inh, Gli-Sufu antag, SMARCA2 act)
CC1CCCN(c2ccc(C(=O)NCc3cccs3)cn2)C1 (stereo not drawn)	esBAF inh 94.3
CC(=O)c1ccc(NC(=S)Nc2cccc3cnccc23)cc1	none (no result: esBAF inh)
O=C(Nc1ccccc1)c1nnsc1S(=O)c1ccc(Cl)cc1 (stereo not drawn)	esBAF inh 43.8
CCN(CC)C(=O)COc1ccc2c(-c3ccccc3)cc(=O)oc2c1	none
COc1ccc(CN(C)C[C@H]2OCCCC[C@H](C)Oc3ccc(NC(=O)c4ccncc4)cc3C(=O)N([C@H](C)CO)C[C@@H]2C)cc1	none (no result: Jurkat NFkB inh, 697 NFkB inh, Gli-Sufu antag, SMARCA2 act)
COc1ccc(Cl)cc1C(=O)O/N=C(\N)c1ccccn1	SMARCA2 act 7.8
Cc1ccc(-c2nn(-c3ccccc3)cc2/C=N/NC(=O)c2ccc(Br)o2)cc1	esBAF inh 64
Cc1csc2nc(CCNS(=O)(=O)c3cccs3)cn12	esBAF inh 53
S=C(NCc1ccccc1)Nc1cccc2cnccc12	Gli-Sufu antag 64.5
CO[C@@H](CN(C)S(=O)(=O)c1cn(C)cn1)[C@@H](C)CN(C(=O)Nc1ccc(C(F)(F)F)cc1)[C@H](C)CO	none (no result: Jurkat NFkB inh, 697 NFkB inh, Gli-Sufu antag, SMARCA2 act)
COc1ccc(CN(C)C[C@H]2OCCCC[C@@H](C)Oc3ccc(NC(=O)NC4CCCCC4)cc3C(=O)N([C@@H](C)CO)C[C@H]2C)cc1	none (no result: Jurkat NFkB inh, 697 NFkB inh, Gli-Sufu antag, SMARCA2 act)
CN(C)c1ccnc(N(Cc2ccccc2)Cc2ccccc2)c1C#N	esBAF inh 74 (no result: SMARCA2 act)
COc1ccccc1CNC(=O)C[C@H]1C[C@@H]2c3cc(NC(=O)NC4CCCC4)ccc3O[C@@H]2[C@H](CO)O1	none (no result: Jurkat NFkB inh, 697 NFkB inh, Gli-Sufu antag, SMARCA2 act)
CCOC(=O)c1c(-c2ccccc2)cn2c(C)cc(C)nc12	esBAF inh 62.8
Cc1ccccc1-c1nsc(SCC(=O)Nc2ccc3c(c2)OCO3)n1	none (no result: esBAF inh)
Cc1cc(C)cc(NC(=O)c2cc(Cl)sc2Cl)c1	none (no result: esBAF inh)
CC(C)(C)c1ccc(-c2nnc(NC(=O)c3ccccc3)s2)cc1	esBAF inh 49.3
CCN(CC)S(=O)(=O)c1ccc(S(=O)(=O)N2CCC(C(=O)NC3CCN(Cc4ccccc4)CC3)CC2)cc1	none (no result: SMARCA2 act)
COc1cccc(/C=N/NC(=O)c2ccoc2C)c1O	none
COc1cc(C)ccc1OCc1cc(C(=O)N(C)CCCN2CCOCC2)no1	esBAF inh 74
O=C(c1cc(COc2c(F)cccc2F)on1)N1CCC(c2ccccc2Cl)C1 (stereo not drawn)	esBAF inh 45
COCC(=O)N1CC[C@@H]2[C@H](CO)Nc3ccc(-c4ccc(C#N)cc4)cc3[C@@H]21	none (no result: Jurkat NFkB inh, 697 NFkB inh, Gli-Sufu antag, SMARCA2 act)
O=C(Nc1nccs1)c1ccc(Cl)s1	esBAF inh 52
O=C(O)/C=C\C(=O)Nc1ccccc1C#Cc1ccc(Br)cc1	none
O=C1C=C(c2ccc(C(=O)O)cc2)C[C@@H](c2ccc(F)cc2)C1	esBAF inh 45
CCOC(=O)c1ccc(-c2ccc(C=O)o2)cc1	esBAF inh 54
CC1CCCN(c2ccc(C(=O)NCc3ccccc3)cn2)C1 (stereo not drawn)	none
Cc1ccc(S(=O)(=O)Nc2ccc3c(c2)C(=O)N([C@@H](C)CO)C[C@H](C)[C@@H](CN(C)CC2CCCCC2)OCCCC[C@H](C)O3)cc1	none (no result: Jurkat NFkB inh, 697 NFkB inh, Gli-Sufu antag, SMARCA2 act)
COC(CNC(=O)c1ccc(CS(=O)(=O)c2ccccc2)o1)OC	none
COc1ccc(C(=O)NCCOc2ccccc2Cl)c(OC)c1OC	esBAF inh 67.6
C[C@@H]1CN([C@@H](C)CO)C(=O)Cc2cc(NC(=O)c3ccncc3)ccc2O[C@H]1CN(C)C(=O)Nc1ccc2c(c1)OCO2	none (no result: Jurkat NFkB inh, 697 NFkB inh, Gli-Sufu antag, SMARCA2 act)
COc1ccc(NC(=O)CSc2nnc(Cn3cnc([N+](=O)[O-])n3)n2C)cc1	SMARCA2 act 11.2 (no result: esBAF inh)
CN(Cc1cc(-c2ccccc2)on1)C(=O)c1cc(COc2c(F)cccc2F)on1	esBAF inh 54
O=C(NC(=S)NCCO)c1sc2ccccc2c1Cl	esBAF inh 53
COc1ccc(-c2ccc3c(c2)[C@H]2[C@H](CCN2C(=O)Cc2cccnc2)[C@H](CO)N3C)cc1	none (no result: Jurkat NFkB inh, 697 NFkB inh, Gli-Sufu antag, SMARCA2 act)
C[C@H]1CN([C@@H](C)CO)C(=O)Cc2cc(NC(=O)C3CC3)ccc2O[C@@H]1CN(C)Cc1ccc(Oc2ccccc2)cc1	none (no result: Jurkat NFkB inh, 697 NFkB inh, Gli-Sufu antag, SMARCA2 act)
CO[C@@H]1CN(C)C(=O)c2cc(NC(=O)c3ccccc3F)ccc2OC[C@@H](C)N(CC2CC2)C[C@@H]1C	none (no result: Jurkat NFkB inh, 697 NFkB inh, Gli-Sufu antag, SMARCA2 act)
CCCNC(=O)N[C@@H]1C=C[C@H](CC(=O)NC2CCCCC2)O[C@H]1CO	none (no result: Jurkat NFkB inh, 697 NFkB inh, Gli-Sufu antag, SMARCA2 act)
N=c1n(Cc2ccccc2)c2ccccc2n1CC(O)COc1ccc(Cl)cc1Cl (stereo not drawn)	Gli-Sufu antag 56 (no result: esBAF inh)
Cc1n[nH]c(=O)n1-c1ccc(OCc2ccccc2)cc1	esBAF inh 44.2
CCCC(=O)NC(c1ccc(Cl)cc1Cl)c1ccc2cccnc2c1O (stereo not drawn)	Gli-Sufu antag 89
O=C(C[C@H]1C=C[C@@H](NC(=O)c2cccnc2)[C@H](CO)O1)NCCN1CCCCC1	none (no result: Jurkat NFkB inh, 697 NFkB inh, Gli-Sufu antag, SMARCA2 act)
Cc1ccc(-c2ccc([C@H]3[C@H]4C=CC[C@@H](C)[C@@H]4C(=O)N3Cc3ccccc3)c(F)c2)cc1	none
COCC(=O)Nc1c(C(=O)Nc2ccc3c(c2)OCO3)oc2ccccc12	esBAF inh 63
Cc1ccc(-c2oc3ccccc3c(=O)c2O)cc1	esBAF inh 47.6
CSc1nsc(SCC(=O)Nc2ccc3c(c2)OCCO3)n1	esBAF inh 43
CC(C)NC(=O)Nc1ccc2c(c1)C(=O)N([C@@H](C)CO)C[C@H](C)[C@@H](CN(C)Cc1ccc3c(c1)OCO3)OCCCC[C@H](C)O2	none (no result: Jurkat NFkB inh, 697 NFkB inh, Gli-Sufu antag, SMARCA2 act)
O=C(COc1ccc2c(c1)CCC2)NCc1ccccc1	none (no result: esBAF inh)
Cc1cccc(-c2cc3nc4c(c(N5CCOCC5)n3n2)CCCC4)c1	none
Cc1ccc(S(=O)(=O)Nc2ccc3c(c2)C(=O)N([C@@H](C)CO)C[C@@H](C)[C@H](CN(C)C(=O)CCC(F)(F)F)OCCCC[C@@H](C)O3)cc1	none (no result: Jurkat NFkB inh, 697 NFkB inh, Gli-Sufu antag, SMARCA2 act)
O=[N+]([O-])c1ccc2nc(/C=C/c3ccc(Cl)cc3)[nH]c2c1	esBAF inh 47
COc1ccc(C=NNC(=O)c2cc(C)oc2C)cc1O	esBAF inh 66
